Results filed as inconclusive are left out. A number with no mark means an inactive call. Activity calls are given as the source filed them. Calls follow the shape of the dose curve; as a rule, active = well fitted curve in the direction sought with a large enough effect; inconclusive = small, poorly fitted or top-dose-only effect, or another doubt; inactive = no such curve, though single readings can be large or run the other way.
Target: Caspase-1 (Homo sapiens) (UniProt P29466)
Assay: Concentration-Response Counterscreen for Tau: Redox Active Inhibitors of Caspase-1
Conditions: purified caspase-1, Ac-WEHD-AFC fluorescence kinetic; series mostly up to 40.6 µM; activity change, negative = inhibition: at the top concentration
Source text: NIH Molecular Libraries Probe Production Network [MLPCN] NIH Chemical Genomics Center [NCGC] MLPCN Grant: X01 MH083262-01 Assay Provider: Carlo Ballatore, University of Pennsylvania NCGC Assay Overview: The microtubule-associated protein tau is an abundant protein in the axons of neurons that stabilizes microtubules. With its ability to modulate microtubule dynamics, tau contributes directly or indirectly, to key structural and regulatory cellular functions. Particularly important is the influence tau exerts on axonal transport, which allows signaling molecules, trophic factors and other essential cellular constituents to travel along the axons. Under pathological conditions, tau becomes sequestered into insoluble aggregates called neurofibrillary tangles. This phenomenon is believed to have pathological consequences by promoting axonal transport deficits that ultimately lead to synaptic dysfunction and neuronal loss. To examine the selectivity of tau fibrillization inhibitors, compounds were tested in an in vitro assay for caspase-1 activity. This assay is a counterscreen for tau fibrillization inhibitors to identify non-specific oxidizing agents; an active site cysteine in caspase-1 must remain in a reduced state and the enzyme is inactivated by oxidative compounds. Caspase-1 activity was monitored using a profluorescent substrate that upon enzymatic cleavage yields a fluorescent probe that is detectable at 405 nm excitation and 525 nm emission. Scheer, J. M., Wells, J. A., and Romanowski, M. J. (2005) Protein Expression and Purification 41, 148-153.
NCGC Assay Protocol Summary: Caspase-1, kindly provided by Dr. James Wells (University of California, San Francisco), was purified and assayed at 100 nM in buffer containing 50 mM HEPES pH 7.5, 50 mM KCl, 200 mM NaCl, and 0.1% CHAPS. Caspase-1 was dispensed at 3 uL/well into black solid 1536-well plates and incubated 5 min with various concentrations of test compound, with subsequent addition of 1 ul/well Ac-WEHD-AFC substrate (20 uM final concentration). Within 1 minute of substrate addition, fluorescence intensity (405 nm excitation and 525 nm emission) was measured on a ViewLux (PerkinElmer) every 30 s for 10 min. The first 3 minutes of fluorescence values were linear and used to calculate the slope of substrate conversion as a measure of enzyme activity.

Sequence of Caspase-1 (Homo sapiens) (P29466 whole entry, looked up): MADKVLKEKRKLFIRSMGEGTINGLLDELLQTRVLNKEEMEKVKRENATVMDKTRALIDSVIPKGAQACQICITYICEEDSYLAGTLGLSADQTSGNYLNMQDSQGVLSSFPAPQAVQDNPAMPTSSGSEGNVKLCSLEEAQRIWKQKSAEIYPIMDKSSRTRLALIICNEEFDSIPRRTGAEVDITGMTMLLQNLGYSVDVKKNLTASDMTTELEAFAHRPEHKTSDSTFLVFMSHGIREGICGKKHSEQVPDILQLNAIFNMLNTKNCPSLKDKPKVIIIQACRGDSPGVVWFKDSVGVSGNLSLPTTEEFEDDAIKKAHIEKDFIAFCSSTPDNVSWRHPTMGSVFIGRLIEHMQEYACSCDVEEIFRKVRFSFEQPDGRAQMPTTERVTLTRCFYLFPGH

Row | Structure (SMILES) | activity change, negative = inhibition [%] | Potency
1 | Nc1scc2c(C(=O)N3CCOCC3)nn(-c3ccccc3)c(=O)c12 | -10 | –
2 | Nc1scc2c(CO)nn(-c3ccccc3)c(=O)c12 | -19.2 | –
3 | CCOC(=O)c1nn(-c2ccc(F)cc2)c(=O)c2c(N)scc12 | -19.8 | –
4 | CC(=O)Nc1sc(C)c2cnn(-c3ccccc3)c(=O)c12 | -3.22 | –
5 | CCOC(=O)c1nn(-c2ccccc2)c(=O)c2c(N)sc(C)c12 | -9.73 | –
6 | CCOC(=O)c1nn(-c2ccc(OC)cc2)c(=O)c2c(N)scc12 | – | inactive
7 | Nc1nn(-c2ccccc2)c(=O)c2c(N)scc12 | -11.3 | –
8 | CCOC(=O)c1nn(-c2ccc(C)c(C)c2)c(=O)c2c(N)scc12 | 1.88 | –
9 | CCOC(=O)c1nn(-c2ccccc2)c(=O)c2c(NC(C)=O)scc12 | -13.9 | –
10 | CCOC(=O)c1nn(-c2ccccc2F)c(=O)c2c(N)scc12 | 7.77 | –
11 | CCOC(=O)c1nn(-c2ccccc2)c(=O)c2c(N)scc12 | -11 | –
12 | COc1ncc(-c2ccccc2)cc1N | – | 15.8 µM (active)
13 | Nc1cc(-c2ccccc2)c[nH]c1=O | – | 7.94 µM (active)
14 | CCOC(=O)c1nn(-c2ccc(C)cc2)c(=O)c2c(N)scc12 | -3.58 | –
15 | CCOC(=O)c1nn(-c2ccccc2)c(=O)c2c(NC(=O)c3ccccc3)scc12 | -8.05 | –
16 | CCOC(=O)c1nn(-c2ccc(Cl)c(Cl)c2)c(=O)c2c(N)scc12 | -2.84 | –
17 | Nc1scc2c(C(=O)O)nn(-c3ccccc3)c(=O)c12 | -14.5 | –
18 | CCOC(=O)c1ccc(-n2nc(C(=O)OCC)c3csc(N)c3c2=O)cc1 | -20.3 | –
19 | CCOC(=O)c1nn(-c2cccc(C(F)(F)F)c2)c(=O)c2c(N)scc12 | -16.5 | –
